Reference: the supplement of paper PMC10849652
Of roughly 7,900 targets only a part is listed; those with a hit were picked by preference. About 0.6% of all pairs of compound and target were hits. Unmarked numbers belong to inactive results.

How the values were obtained:
Assay in all cases: log2 fold change, soluble protein after heating vs DMSO (PISA); higher = thermal stabilisation; K562 cells, 10 uM, 30 min; active = over 0.2 and 3.5 SD of the protein, either way, in both replicates (recomputed)
bafetinib = compound: Cc1ccc(NC(=O)c2ccc(CN3CC[C@H](N(C)C)C3)c(C(F)(F)F)c2)cc1Nc1nccc(-c2cncnc2)n1 [bafetinib]
In short: (§1)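 Aliquots of K562 cells (2×10^6 cells/mL) treated with 10 μM compound for 30 min were heated for 3 min over 48°C-58°C. After pooling and extraction in PBS with 0.5% NP-40 at 4°C, soluble protein from a 21,000xg, 90 min spin was quantified by TMTpro 16plex LC-MS/MS with channel sums equalised. Thermal stability is expressed against control samples, from duplicates, as a log2 fold change.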

[1] = compound: Cc1cccc(CC(=O)N2CCc3c2ccc(-c2cn(C)c4ncnc(N)c24)c3F)n1
In short: as §1

nilotinib = compound: Cc1cn(-c2cc(NC(=O)c3ccc(C)c(Nc4nccc(-c5cccnc5)n4)c3)cc(C(F)(F)F)c2)cn1 [nilotinib]
In short: as §1

[2] = compound: Cc1nc(Nc2n[nH]c3c2CN(C(=O)N[C@H](CN(C)C)c2ccccc2)C3(C)C)c2sccc2n1
In short: as §1

dasatinib = compound: Cc1nc(Nc2ncc(C(=O)Nc3c(C)cccc3Cl)s2)cc(N2CCN(CCO)CC2)n1 [dasatinib]
In short: as §1

[3] = compound: Cc1ncc(-c2ccnc(Nc3ccc(S(C)(=O)=O)cc3)n2)n1C(C)C
In short: as §1

[4] = compound: Cn1cc(-c2ccc3c(c2)CCN3C(=O)Cc2cccc(C(F)(F)F)c2)c2c(N)ncnc21
In short: as §1

[5] = compound: Cn1cc(-c2ccc3nnc(C(F)(F)c4ccc5ncccc5c4)n3n2)cn1
In short: as §1

tipifarnib = compound: Cn1cncc1[C@@](N)(c1ccc(Cl)cc1)c1ccc2c(c1)c(-c1cccc(Cl)c1)cc(=O)n2C [tipifarnib]
In short: as §1

mubritinib = compound: FC(F)(F)c1ccc(/C=C/c2nc(COc3ccc(CCCCn4ccnn4)cc3)co2)cc1 [mubritinib]
In short: as §1

[6] = compound: NC(=O)Nc1cc(-c2cccc(F)c2)sc1C(=O)N[C@H]1CCCNC1
In short: as §1

[7] = compound: NC(=O)c1cnc(N[C@@H]2CCCC[C@@H]2N)nc1Nc1cccc(-n2nccn2)c1
In short: as §1

[8] = compound: NC1(c2ccc(-c3nc4ccn5c(=O)[nH]nc5c4cc3-c3ccccc3)cc2)CCC1
In short: as §1

[9] = compound: NCC(=O)Nc1ccc(-n2nc(C(F)(F)F)cc2-c2ccc3c(ccc4ccccc43)c2)cc1
In short: as §1

entinostat = compound: Nc1ccccc1NC(=O)c1ccc(CNC(=O)OCc2cccnc2)cc1 [entinostat]
In short: as §1

vorinostat = compound: O=C(CCCCCCC(=O)Nc1ccccc1)NO [vorinostat]
In short: as §1

citarinostat = compound: O=C(CCCCCCNC(=O)c1cnc(N(c2ccccc2)c2ccccc2Cl)nc1)NO [citarinostat]
In short: as §1

silmitasertib = compound: O=C(O)c1ccc2c(c1)nc(Nc1cccc(Cl)c1)c1ccncc12 [silmitasertib]
In short: as §1

[10] = compound: O=C1NC(=O)C(c2cnc3ccccn23)=C1c1cn2c3c(cc(F)cc13)CN(C(=O)N1CCCCC1)CC2
In short: as §1

[11] = compound: c1cc(OCCN2CCCCC2)cc(-c2n[nH]c3ccc(-c4nnc[nH]4)cc23)c1
In short: as §1

Chain of UniProt P30043 (P30043 whole entry, looked up): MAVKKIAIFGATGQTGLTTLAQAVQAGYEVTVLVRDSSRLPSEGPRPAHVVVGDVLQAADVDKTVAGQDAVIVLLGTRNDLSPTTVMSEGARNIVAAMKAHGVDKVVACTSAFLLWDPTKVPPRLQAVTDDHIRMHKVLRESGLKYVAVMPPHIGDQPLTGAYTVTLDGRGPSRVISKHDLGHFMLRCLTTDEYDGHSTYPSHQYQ
Chain of UniProt Q9Y2Y0 (Q9Y2Y0 whole entry, looked up): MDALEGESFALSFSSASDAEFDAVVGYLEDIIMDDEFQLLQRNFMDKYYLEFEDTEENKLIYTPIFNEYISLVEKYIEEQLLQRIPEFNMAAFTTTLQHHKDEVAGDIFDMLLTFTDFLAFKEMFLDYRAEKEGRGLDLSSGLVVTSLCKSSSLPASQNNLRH
Chain of UniProt Q86WA6 (Q86WA6 whole entry, looked up): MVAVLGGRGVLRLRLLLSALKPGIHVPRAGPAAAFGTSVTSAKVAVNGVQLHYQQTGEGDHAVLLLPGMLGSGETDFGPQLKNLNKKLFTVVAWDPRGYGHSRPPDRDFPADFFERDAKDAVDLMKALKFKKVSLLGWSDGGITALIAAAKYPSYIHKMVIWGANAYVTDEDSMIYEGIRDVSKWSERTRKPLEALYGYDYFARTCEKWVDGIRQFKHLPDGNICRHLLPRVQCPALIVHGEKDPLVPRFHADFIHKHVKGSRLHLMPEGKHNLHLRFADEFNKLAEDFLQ
Chain of UniProt Q8WUW1 (Q8WUW1 whole entry, looked up): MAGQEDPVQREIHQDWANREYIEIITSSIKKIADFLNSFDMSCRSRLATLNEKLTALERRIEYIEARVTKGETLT
Chain of UniProt P18085 (P18085 whole entry, looked up): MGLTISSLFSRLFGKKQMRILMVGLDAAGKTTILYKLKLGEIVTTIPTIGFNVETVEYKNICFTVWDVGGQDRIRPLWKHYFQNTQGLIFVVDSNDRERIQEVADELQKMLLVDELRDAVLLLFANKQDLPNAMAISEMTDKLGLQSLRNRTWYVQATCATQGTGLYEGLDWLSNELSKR
Chain of UniProt Q7L1Q6 (Q7L1Q6 whole entry, looked up): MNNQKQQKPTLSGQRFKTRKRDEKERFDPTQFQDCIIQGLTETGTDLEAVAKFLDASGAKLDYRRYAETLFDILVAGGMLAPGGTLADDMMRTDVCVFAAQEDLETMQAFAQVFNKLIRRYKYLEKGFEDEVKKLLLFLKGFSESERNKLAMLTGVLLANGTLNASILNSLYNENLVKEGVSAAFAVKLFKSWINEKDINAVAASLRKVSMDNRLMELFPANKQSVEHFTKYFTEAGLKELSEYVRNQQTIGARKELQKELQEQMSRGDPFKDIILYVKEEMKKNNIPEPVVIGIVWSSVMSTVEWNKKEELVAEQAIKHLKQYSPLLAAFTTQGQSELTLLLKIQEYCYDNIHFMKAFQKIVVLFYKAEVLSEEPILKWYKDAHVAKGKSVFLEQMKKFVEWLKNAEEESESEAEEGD
Chain of UniProt Q9UQB8 (Q9UQB8 whole entry, looked up): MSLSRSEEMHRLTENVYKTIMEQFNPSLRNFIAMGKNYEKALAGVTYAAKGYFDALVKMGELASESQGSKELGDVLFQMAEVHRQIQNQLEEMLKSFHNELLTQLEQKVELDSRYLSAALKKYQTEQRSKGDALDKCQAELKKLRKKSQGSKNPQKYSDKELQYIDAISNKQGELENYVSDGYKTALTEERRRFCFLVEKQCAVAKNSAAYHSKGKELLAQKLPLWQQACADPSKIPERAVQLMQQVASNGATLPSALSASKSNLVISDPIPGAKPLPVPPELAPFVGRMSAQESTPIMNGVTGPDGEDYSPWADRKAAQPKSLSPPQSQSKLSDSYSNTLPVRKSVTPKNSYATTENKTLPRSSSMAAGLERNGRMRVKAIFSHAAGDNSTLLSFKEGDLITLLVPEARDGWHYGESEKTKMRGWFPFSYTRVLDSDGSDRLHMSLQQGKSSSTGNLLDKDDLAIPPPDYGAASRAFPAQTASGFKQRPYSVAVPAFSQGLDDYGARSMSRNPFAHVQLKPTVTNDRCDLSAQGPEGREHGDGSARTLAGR
Chain of UniProt Q02252 (Q02252 whole entry, looked up): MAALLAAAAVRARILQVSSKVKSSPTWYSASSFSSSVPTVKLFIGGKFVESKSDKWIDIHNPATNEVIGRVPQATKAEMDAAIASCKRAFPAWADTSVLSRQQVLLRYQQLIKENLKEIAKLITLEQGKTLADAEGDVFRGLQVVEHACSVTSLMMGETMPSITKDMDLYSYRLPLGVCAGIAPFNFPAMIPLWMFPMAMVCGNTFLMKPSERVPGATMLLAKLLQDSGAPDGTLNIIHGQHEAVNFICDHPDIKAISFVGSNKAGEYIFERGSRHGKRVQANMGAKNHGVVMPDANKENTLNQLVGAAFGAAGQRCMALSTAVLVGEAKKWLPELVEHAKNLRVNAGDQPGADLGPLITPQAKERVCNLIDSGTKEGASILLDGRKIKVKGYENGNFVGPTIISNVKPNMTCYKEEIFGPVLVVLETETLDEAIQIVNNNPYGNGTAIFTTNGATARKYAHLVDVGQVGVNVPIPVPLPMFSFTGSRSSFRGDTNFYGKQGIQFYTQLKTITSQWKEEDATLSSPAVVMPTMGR
Chain of UniProt Q9Y4P1 (Q9Y4P1 whole entry, looked up): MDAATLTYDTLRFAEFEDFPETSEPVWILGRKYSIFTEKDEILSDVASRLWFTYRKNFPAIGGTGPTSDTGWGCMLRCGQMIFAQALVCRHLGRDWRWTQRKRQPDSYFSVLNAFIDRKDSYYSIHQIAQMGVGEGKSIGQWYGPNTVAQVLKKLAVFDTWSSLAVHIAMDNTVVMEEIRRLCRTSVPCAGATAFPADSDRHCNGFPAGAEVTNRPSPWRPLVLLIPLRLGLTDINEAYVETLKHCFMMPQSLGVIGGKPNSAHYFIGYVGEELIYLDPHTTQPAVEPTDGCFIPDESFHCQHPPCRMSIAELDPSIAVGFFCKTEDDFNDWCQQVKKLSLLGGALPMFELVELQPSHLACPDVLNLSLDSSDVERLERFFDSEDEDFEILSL
Chain of UniProt Q9UEY8 (Q9UEY8 whole entry, looked up): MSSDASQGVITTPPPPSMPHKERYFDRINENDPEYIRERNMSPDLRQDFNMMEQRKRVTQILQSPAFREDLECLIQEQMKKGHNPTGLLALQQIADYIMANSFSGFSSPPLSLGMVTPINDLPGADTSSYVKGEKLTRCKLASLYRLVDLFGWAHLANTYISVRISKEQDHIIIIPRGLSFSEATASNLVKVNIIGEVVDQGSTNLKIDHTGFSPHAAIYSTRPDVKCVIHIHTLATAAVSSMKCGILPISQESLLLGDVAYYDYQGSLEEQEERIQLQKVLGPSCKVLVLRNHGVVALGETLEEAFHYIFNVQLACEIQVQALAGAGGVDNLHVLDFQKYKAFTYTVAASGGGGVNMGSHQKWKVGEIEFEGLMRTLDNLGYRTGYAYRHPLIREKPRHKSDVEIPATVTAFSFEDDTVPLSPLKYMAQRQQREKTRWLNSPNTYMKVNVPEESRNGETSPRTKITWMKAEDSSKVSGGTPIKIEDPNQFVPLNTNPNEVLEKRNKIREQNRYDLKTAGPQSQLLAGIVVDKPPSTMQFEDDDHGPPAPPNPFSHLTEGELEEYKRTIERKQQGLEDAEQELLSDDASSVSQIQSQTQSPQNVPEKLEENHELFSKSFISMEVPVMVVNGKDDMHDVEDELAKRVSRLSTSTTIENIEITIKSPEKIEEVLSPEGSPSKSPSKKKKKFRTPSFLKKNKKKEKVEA
Chain of UniProt Q92685 (Q92685 whole entry, looked up): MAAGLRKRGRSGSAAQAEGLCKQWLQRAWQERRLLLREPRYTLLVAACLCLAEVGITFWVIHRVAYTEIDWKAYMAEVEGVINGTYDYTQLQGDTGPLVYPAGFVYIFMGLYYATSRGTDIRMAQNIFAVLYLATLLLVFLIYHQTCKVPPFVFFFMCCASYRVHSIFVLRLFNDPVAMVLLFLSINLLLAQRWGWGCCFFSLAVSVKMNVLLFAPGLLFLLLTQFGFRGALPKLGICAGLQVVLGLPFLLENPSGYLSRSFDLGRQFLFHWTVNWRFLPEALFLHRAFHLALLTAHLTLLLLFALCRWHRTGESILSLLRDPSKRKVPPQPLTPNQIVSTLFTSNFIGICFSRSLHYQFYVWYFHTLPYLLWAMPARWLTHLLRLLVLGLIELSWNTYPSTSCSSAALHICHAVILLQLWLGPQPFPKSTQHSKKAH
Chain of UniProt Q2TAA5 (Q2TAA5 whole entry, looked up): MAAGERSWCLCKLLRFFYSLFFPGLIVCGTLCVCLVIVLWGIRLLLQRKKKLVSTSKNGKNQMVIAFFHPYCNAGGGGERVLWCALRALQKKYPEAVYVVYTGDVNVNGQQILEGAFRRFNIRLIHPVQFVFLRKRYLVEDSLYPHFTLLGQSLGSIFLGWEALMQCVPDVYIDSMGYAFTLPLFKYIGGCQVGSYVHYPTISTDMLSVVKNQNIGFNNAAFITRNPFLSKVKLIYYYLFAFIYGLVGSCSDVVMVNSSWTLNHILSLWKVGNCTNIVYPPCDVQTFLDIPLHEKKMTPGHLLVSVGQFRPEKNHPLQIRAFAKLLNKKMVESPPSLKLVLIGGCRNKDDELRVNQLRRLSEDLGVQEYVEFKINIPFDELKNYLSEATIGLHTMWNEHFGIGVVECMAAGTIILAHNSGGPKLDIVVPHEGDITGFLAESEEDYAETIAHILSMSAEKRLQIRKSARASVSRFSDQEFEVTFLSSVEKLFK
Chain of UniProt Q9NWB6 (Q9NWB6 whole entry, looked up): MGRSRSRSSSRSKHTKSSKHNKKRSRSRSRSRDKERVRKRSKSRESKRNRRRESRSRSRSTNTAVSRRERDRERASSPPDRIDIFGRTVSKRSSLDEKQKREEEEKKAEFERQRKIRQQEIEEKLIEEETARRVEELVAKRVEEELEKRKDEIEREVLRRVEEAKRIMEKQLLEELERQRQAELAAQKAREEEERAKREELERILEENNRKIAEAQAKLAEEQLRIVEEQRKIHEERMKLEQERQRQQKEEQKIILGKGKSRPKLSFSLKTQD

Target | log2 fold change (bafetinib) | log2 fold change [1] | log2 fold change (nilotinib) | log2 fold change [2] | log2 fold change (dasatinib) | log2 fold change [3] | log2 fold change [4] | log2 fold change [5] | log2 fold change (tipifarnib) | log2 fold change (mubritinib) | log2 fold change [6] | log2 fold change [7] | log2 fold change [8] | log2 fold change [9] | log2 fold change (entinostat) | log2 fold change (vorinostat) | log2 fold change (citarinostat) | log2 fold change (silmitasertib) | log2 fold change [10] | log2 fold change [11]
ATP1B3 (UniProt P54709) | 0 | -0.039 | 0.06 | -0.003 | 0.027 | 0.021 | 0 | -0.02 | 0.065 | 0.043 | -0.065 | -0.011 | 0.066 | 0.004 | -0.041 | -0.007 | 0.037 | 0.002 | -0.057 | -0.088
APLP2 (UniProt Q06481) | 0.054 | -0.063 | 0.156 | -0.144 | 0.118 | 0.052 | -0.007 | -0.164 | -0.01 | -0.011 | -0.13 | -0.021 | 0.036 | 0.054 | -0.063 | -0.035 | 0.02 | 0 | 0.074 | 0.046
BPHL (UniProt Q86WA6) | -0.005 | 0.002 | -0.032 | -0.034 | -0.032 | -0.021 | 0.082 | 0.009 | 0.032 | -0.008 | -0.014 | -0.081 | 0.255 | -0.012 | 0.019 | -0.04 | -0.042 | -0.045 | -0.06 | 0.051
BZW1 isoform 3 (UniProt Q7L1Q6) | 0.002 | 0.167 | -0.124 | -0.138 | -0.283 | 0.03 | 0.017 | 0.011 | -0.364 | 0.089 | 0.071 | -0.054 | -0.246 | -0.093 | 0.165 | 0.209 | 0.075 | 0.02 | 0.019 | -0.081
ALG3 (UniProt Q92685) | -0.047 | 0.075 | 0.002 | 0.021 | 0.031 | 0.017 | -0.065 | 0.013 | -0.062 | 0.006 | -0.039 | -0.037 | -0.006 | 0.045 | 0.172 | -0.046 | -0.051 | 0.034 | -0.055 | -0.027
ALG11 (UniProt Q2TAA5) | -0.078 | 0.086 | 0.001 | -0.037 | 0.005 | 0.129 | -0.072 | 0.028 | -0.016 | 0.066 | -0.052 | 0.032 | -0.093 | -0.019 | 0.01 | -0.038 | 0.039 | 0.008 | -0.002 | -0.08
BLVRB (UniProt P30043) | 0.014 | 0.05 | 0.021 | -0.109 | -0.064 | 0.029 | 0.032 | 0.074 | -0.021 | -0.097 | 0.069 | 0.006 | -0.116 | 0.018 | 0.058 | 0 | 0.058 | 0.01 | 0.021 | -0.035
ARL2BP (UniProt Q9Y2Y0) | 0.001 | 0 | -0.078 | -0.086 | -0.069 | -0.103 | 0.125 | 0.011 | -0.091 | -0.027 | -0.056 | -0.108 | -0.129 | -0.088 | -0.057 | 0.132 | 0.006 | -0.02 | 0.108 | 0.046
ATG4B isoform 2 (UniProt Q9Y4P1) | 0.004 | 0.073 | -0.061 | -0.035 | -0.242 | -0.041 | 0.022 | 0.13 | -0.402 | 0.073 | 0.08 | -0.104 | -0.401 | -0.151 | 0.154 | 0.268 | 0.005 | 0.003 | -0.093 | -0.023
BRK1 isoform 2 (UniProt Q8WUW1) | -0.043 | 0.007 | 0.02 | -0.051 | 0.054 | -0.051 | 0.047 | 0.186 | -0.049 | 0.002 | -0.071 | 0.033 | -0.019 | 0.065 | 0.079 | -0.06 | 0.031 | -0.063 | -0.16 | -0.078
ADD3 (UniProt Q9UEY8) | 0.008 | -0.008 | 0.031 | -0.004 | 0.072 | -0.096 | 0.028 | -0.016 | 0.009 | 0.038 | 0.03 | -0.014 | 0.047 | -0.001 | -0.051 | -0.01 | -0.015 | 0.001 | -0.037 | -0.024
ARGLU1 (UniProt Q9NWB6) | 0.165 | -0.058 | 0.184 | -1.13 (active) | 0.146 | -0.027 | -0.046 | -0.031 | 0.043 | -0.057 | -0.089 | 0.01 | 0.168 | -0.08 | -0.071 | -0.061 | 0.026 | -0.245 | 0.319 | -0.208
ARF4 (UniProt P18085) | 0.113 | 0.01 | -0.056 | 0.015 | -0.053 | 0.088 | 0.052 | 0.038 | -0.061 | 0.02 | -0.011 | 0.025 | -0.082 | -0.06 | -0.002 | -0.024 | 0.041 | -0.017 | -0.069 | -0.004
BAIAP2 (UniProt Q9UQB8) | -0.009 | 0.032 | -0.061 | -0.05 | -0.066 | -0.038 | 0.03 | -0.032 | -0.035 | 0.06 | -0.229 (active) | -0.083 | -0.086 | -0.014 | 0.019 | 0.082 | 0.031 | -0.016 | 0.04 | -0.034
APOB (UniProt P04114) | -0.316 | 0.032 | -0.132 | 0.013 | -0.213 | 0.051 | 0.071 | -0.021 | -0.203 | 0.011 | -0.206 | -0.387 | -0.621 (active) | -0.806 (active) | 0.042 | -0.009 | 0.015 | 0.068 | 0.001 | 0.056
ALDH6A1 (UniProt Q02252) | -0.045 | -0.103 | -0.003 | 0.018 | -0.204 | -0.015 | -0.019 | -0.019 | 0.01 | -0.528 (active) | -0.02 | 0.034 | -0.045 | -0.116 | -0.052 | 0.021 | 0.062 | 0.048 | -0.072 | -0.043
